D2 antag = HTS Assay for Allosteric Antagonists of the Human D2 Dopamine Receptor: Primary Screen for Antagonists; HEK293 TREx D2 cells, calcium flux, dopamine EC80; 2% of 340,000 active; AID 485344, 2010; inhibition, % at 10 µM; D(2) dopamine receptor (Homo sapiens), P14416; in the data active = inhibition above about 30%; inactive = below that, where a call was filed; also: 0% is about no effect
Target sequence (P14416 whole entry, looked up): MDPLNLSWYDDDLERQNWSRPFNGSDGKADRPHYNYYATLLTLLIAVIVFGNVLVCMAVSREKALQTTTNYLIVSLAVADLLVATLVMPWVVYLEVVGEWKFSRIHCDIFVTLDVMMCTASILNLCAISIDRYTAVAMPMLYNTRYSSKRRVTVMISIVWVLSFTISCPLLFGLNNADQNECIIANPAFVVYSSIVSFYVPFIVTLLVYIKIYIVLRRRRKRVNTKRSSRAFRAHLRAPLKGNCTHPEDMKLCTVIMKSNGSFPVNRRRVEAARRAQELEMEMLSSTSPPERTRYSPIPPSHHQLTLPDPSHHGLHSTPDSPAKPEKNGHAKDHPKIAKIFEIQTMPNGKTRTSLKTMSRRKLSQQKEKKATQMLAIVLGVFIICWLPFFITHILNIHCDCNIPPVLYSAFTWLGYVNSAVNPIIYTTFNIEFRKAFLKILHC
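In this primary screen, negative modulation is detected by tracking calcium flux after an EC80 dopamine challenge in inducible HEK293 T-REx D2 cells preexposed to test compound for 180 s.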
D2 PAM-1 = Beta-Arrestin HTS for Positive Allosteric Modulators of the Human D2 Dopamine Receptor: Potentiators; D(2) dopamine receptor (Homo sapiens), P14416; DiscoveRx D2 beta-arrestin cells, luminescence, 90 min; 100% = 57 uM dopamine signal; potentiation, % (test concentration not listed); 0.23% of 360,000 active; in the data active = potentiation above about 50%; inconclusive = mostly about 30% to 49%
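PathHunter D2 cells, attached overnight at 37 deg C, received compound in DMSO plus dopamine at EC20 (50 nM final) for 90 min at 37 deg C. Beta-arrestin recruitment was read as luminescence after 1 h with detection reagent at ambient temperature.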
D2 ag-1 = HTS Assay for Allosteric Agonists of the Human D2 Dopamine Receptor: Primary Screen for Agonists; HEK293 T-REx D2 cells, calcium flux agonist mode; activation, % at 2 µM; D(2) dopamine receptor (Homo sapiens), P14416; 0.53% of 340,000 active;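 active = activation over 3 SD above normal in the single-dose calcium agonist read, cut at about 30% in these data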; also: 0% is about no effect
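Tetracycline-induced HEK293 Trex cells with D2 receptor force-coupled to calcium signaling, plated overnight at 30 C and loaded with no-wash calcium dye. Calcium flux read kinetically for 180 s after compound addition; responses flag agonists.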
D2 ag-2 = Beta-Arrestin HTS for Positive Allosteric Modulators of the Human D2 Dopamine Receptor: Agonists; 0.084% of 360,000 active; activation, % (no concentration beside the values); D(2) dopamine receptor (Homo sapiens), P14416; DiscoveRx PathHunter D2 beta-arrestin, luminescence, 90 min; 100% = 57 uM dopamine signal; in the data active = activation above about 40%; inconclusive = between about 15% and that limit
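DiscoveRx PathHunter D2 beta-arrestin cells (2,100/well) attached overnight, then compound-stimulated 90 min at 37 C in HBSS/10 mM HEPES/0.1% Tween-20 buffer; beta-galactosidase complementation read by luminescence after 1 h at ambient temperature. Dopamine 57 uM final (EC100) as control.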
Anesthetic bind = qHTS Assay for Identification of Novel General Anesthetics | Ferritin light chain (Equus caballus), P02791 | apoferritin/1-aminoanthracene competitive binding, fluorescence | Potency, µM (highest dose often 77.5 µM), without a hit: at the top dose activity change, negative = displacement, usual class: inhibitors | 0.074% of 350,000 active; active = well fitted inhibition curve with a large enough effect; inconclusive = small, poorly fitted or top-dose-only effect; inactive = no such curve, though single readings can be large or run the other way; also: potency is read from the fitted curve at half-maximal effect; % is scaled to controls: 0 for no effect and ±100 for the full control effect; nearly all actives have a fitted effect of over 20% in size
Target sequence (P02791 2-175 limits assumed): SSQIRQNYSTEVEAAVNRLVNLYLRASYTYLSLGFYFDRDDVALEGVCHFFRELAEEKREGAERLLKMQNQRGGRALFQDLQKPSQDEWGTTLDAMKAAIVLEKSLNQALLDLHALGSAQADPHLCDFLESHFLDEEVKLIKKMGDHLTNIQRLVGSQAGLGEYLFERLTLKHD
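In PBS, apoferritin at 10 uM is loaded with 1-AMA from a 50% saturated solution. After 10 min of compound exposure at ambient temperature, reduced 535 nm fluorescence indicates probe displacement.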
D2 PAM-2 = HTS Assay for Positive Allosteric Modulators of the Human D2 Dopamine Receptor: Primary Screen for Potentiators; D(2) dopamine receptor (Homo sapiens), P14416; HEK293 T-REx D2, calcium flux, EC20 dopamine potentiation; potentiation, % at 10 µM; 0.34% of 340,000 active; AID 485347, 2010;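 active = potentiation over 3 SD above the plate norm, cut at about 30% in these data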; also: 0% is about no effect
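Tetracycline-induced Hek293 Trex D2 cells, force-coupled to calcium, loaded with no-wash calcium dye. Compound added with 180 s kinetic read for agonism, then EC20 dopamine and a further 180 s read for potentiation.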
Active calls of the source: *; ? = inconclusive; nt = no result shown. Only some compounds are listed: those with a hit (about 2.5% of all), similar ones and a draw of the others.

SMILES | D2 antag | D2 PAM-1 | D2 ag-1 | D2 ag-2 | Anesthetic bind | D2 PAM-2
CCCCN(C)CCCNC(=O)c1ccc2c(c1)N(CC)C(=O)c1ccccc1S2=O (configuration not stated) | 69.8* | -18.9 | -0.6 | -3.6 | -4.5% | -32.3
CC1CCN(C(=O)CSc2nnc3ccc(-c4cccnc4)nn23)CC1 | 37.8* | 16.0 | -0.1 | -1.5 | nt | -4.4
O=C(COc1ccccc1[N+](=O)[O-])N/N=C/c1ccc(O)cc1 | 3.7 | 71.7* | -0.1 | 13.0 | -5.3% | 12.6
c1ccc(CCNc2cnccn2)cc1 | 37.7* | -10.9 | 1.4 | 7.2 | -19.2% | -12.3
Cc1[nH]nc2c1C(c1ccc(F)cc1)C1=C(CC(C)(C)CC1=O)N2 (configuration not stated) | 18.7 | -13.2 | 22.8 | -1.6 | -15.9% | 30.4*
Cc1ccc(C(=O)Nc2c(C(=O)N3CCOCC3)cnn2-c2ccccc2)cc1 | -30.8 | -7.9 | -0.9 | -2.9 | -17.9% | 32.6*
FC(F)(F)c1ccccc1-c1cncnc1Nc1ccccc1 | nt | nt | nt | nt | -19.9% | nt
Cc1cccc(NC2=C/C(=N/S(=O)(=O)c3cccs3)c3ccccc3C2=O)c1 | -10.3 | 95.7* | -1.5 | ? | -19.0% | 5.5
Cc1ccc(C(=O)Nc2cccc(C(=O)N/N=C/c3ccc(F)cc3)c2)cc1 | 31.3* | -15.4 | -1.5 | 2.2 | -4.7% | -23.5
CCCCC(=O)NCc1ccc2c(c1)cc(C)n2C | 33.9* | -10.7 | 0.5 | -2.0 | -6.5% | -10.1
O=C1C(=O)c2c(C(=O)c3ccccc3)coc2-c2ccccc21 | 14.4 | 70.9* | -0.1 | ? | -20.5% | 1.3
CCOc1ccc2noc3c2c1C(=O)c1ccccc1-3 | nt | 4.9 | nt | 2.0 | 61.6% | nt
O=C(NC1CCCC1)C(c1ccncc1)N(C(=O)c1ccco1)c1ccccc1 (configuration not stated) | 1.8 | 6.2 | 0.8 | 6.5 | -6.3% | 13.7
C1CCN2C[C@H]3C[C@H](CN4CCCCC34)C2C1 (some centres not stated) | nt | nt | nt | nt | 9.6% | nt
Cc1ccc(C(=O)O/N=C(\N)c2cccnc2)cc1[N+](=O)[O-] | -4.8 | 66.2* | -0.4 | 7.3 | -6.1% | -3.2
Cc1nnc(NC(=O)CSc2nnc(-c3ccoc3C)n2CC(C)C)s1 | -0.7 | -12.9 | 1.1 | -4.4 | -22.4% | 7.4
COc1ccc(/C=N/n2cncn2)cc1Cn1cc([N+](=O)[O-])cn1 | 1.8 | -21.5 | 0.5 | -4.2 | -5.7% | -2.3
O=C(CN1CCOCC1)Nc1scc2c1c(=O)oc1ccccc12 | 35.7* | -1.7 | 0.0 | -1.0 | 7.6% | -7.0
COc1ccc(NS(=O)(=O)c2cccc(NC(=O)NC3CCCCC3)c2)cc1 | -9.7 | -10.6 | 0.3 | -3.4 | 1.2% | -7.9
c1nnc(-c2ccc3c(c2)OCO3)o1 | 30.6* | 4.9 | 0.9 | 3.7 | -4.0% | -1.9
O=C(NCCc1ccc(Cl)cc1)C(=O)c1c[nH]c2ccccc12 | -14.2 | -3.8 | 0.5 | -1.0 | -5.0% | -3.9
COc1ccc(NC(=O)/C(C#N)=C\c2ccc(N3CCOCC3)o2)cc1 | 13.3 | -11.8 | 42.5* | -3.9 | -19.3% | -9.3
COc1ccc(CCNC(=O)COC(=O)C2CC2)cc1 | 31.3* | 0.6 | 0.6 | -2.9 | -6.2% | -0.5
O=C(c1cccc(Cl)c1)N1CCN(Cc2ccncc2)CC1 | -19.3 | -11.1 | 0.7 | -4.4 | 5.1% | 4.2
C=CCNC(=O)c1ccccc1NC(=O)COc1ccccc1 | 58.9* | -5.8 | -0.4 | -2.1 | -10.4% | -1.9
SMILES | D2 antag | D2 PAM-1 | D2 ag-1 | D2 ag-2 | Anesthetic bind | D2 PAM-2
CCOC(=O)C1=C(C)N=C2SC(C)C(=O)N2C1c1ccc(OC(C)=O)c(OC)c1 (configuration not stated) | 11.1 | -3.1 | 0.1 | -2.3 | -18.1% | 38.2*
CC1(C)CC(=O)C/C(=N\NC(=O)C2CC23CCC3)C1 (configuration not stated) | 47.1* | -2.0 | 0.9 | -3.4 | -9.7% | -4.8
Cc1ccc(C(C)C)c(OCCN2CCc3ccccc3C2)c1 | -15.1 | -26.8 | -0.9 | -1.0 | -1.8% | -15.3
COC(=O)c1ccc(C2C(Oc3ccccc3)C(=O)N2CCc2ccc(F)cc2)cc1 (configuration not stated) | 36.3* | 1.6 | 1.3 | -1.5 | -4.7% | -15.1
C[C@@H]1ON(C2CCCCC2)[C@H]2c3nc4ccccc4n3C[C@@H]12 | 0.8 | -8.0 | 0.3 | -2.4 | -9.8% | -5.5
CCOC(CNC(=O)Cn1nc(Cc2ccncc2)c2ccccc2c1=O)OCC | -4.8 | 2.5 | 0.4 | 1.2 | -4.5% | 9.5
Nc1nc(Cl)nc2c1ncn2[C@@H]1O[C@H](CO)[C@@H](O)[C@H]1O | 37.4* | -17.3 | 4.0 | 2.0 | 2.4% | 12.3
COc1ccccc1CNC(=O)N1CCN(S(=O)(=O)c2ccc(C)cc2)CC1 | 10.9 | -3.4 | -0.6 | -1.2 | 1.7% | -0.5
CCOC(=O)N1CCN(c2ccc(C(=O)c3ccccc3)cc2F)CC1 | 15.4 | 10.2 | 2.0 | 1.6 | ? | 11.1
COc1ccc(C(=O)c2ccc(OC)c(OC)c2)cc1OC | -6.6 | -2.0 | -0.2 | -2.2 | -15.2% | -7.6
CCCCSc1nnc(-c2c[nH]c3ccccc23)n1C | 7.7 | -4.9 | 0.2 | 11.0 | ? | -2.1
Cc1ccc(-c2onc3ccc(Cl)cc23)cc1 | 7.4 | 28.1 | 0.0 | 5.7 | 3.7% | 17.2
COc1ccc(CC(C)N2CCN(c3ccccc3OC)CC2)cc1OC (configuration not stated) | 88.6* | -15.9 | 22.1 | -1.8 | 4.1% | -25.3
COc1cc(NS(=O)(=O)c2ccc(N)cc2)ncn1 | -2.6 | nt | 0.0 | nt | -4.8% | -3.2
CCOc1ccc(CN2CCCC(CO)(Cc3ccccc3F)C2)cc1 (configuration not stated) | 66.8* | -4.4 | 0.4 | -5.1 | -8.1% | -35.1
O=C(Nc1ccc(F)cc1)N(CCCN1CCOCC1)Cc1cc2cc3c(cc2[nH]c1=O)OCCO3 | 2.2 | -2.0 | -1.1 | -1.5 | -7.3% | 4.9
COc1ccc(-c2onc3ccc(Cl)cc23)cc1 | 4.5 | 103.7* | 0.7 | 12.9 | -8.3% | -3.0
COc1ccc(N2C(=O)CSC2c2cccc(OC)c2OC)cc1 (configuration not stated) | 50.7* | -7.6 | 0.3 | -2.8 | 0.8% | -0.3

Screening data (PubChem)
